Only some compounds are listed: those with a hit (about 3.4% of all), similar ones and a draw of the others.
MITF primary: blocks human microphthalmia-associated transcription factor; AlphaScreen MITF homodimerization, bead proximity signal; O75030; inhibition, % at 2.6 µM; 650,000 tested, 0.91% active; in the data active means inhibition above about 50%;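 further: 0% = vehicle wells with protein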
GPR151 ag: human GPR151 activation; activation, % at 11.2 µM; 650,000 tested, 1% active; PathHunter beta-arrestin GPR151 cells, luminescence; in the data active means activation above about 4.9%;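 further: 0% = median of compound wells and 100% = cells with positive control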
FBW7 act: human FBW7 E3 ligase activation, primary screen. normalized activity (activation), % at 26.1 µM. AlphaScreen FBW7–phospho-cyclin E peptide binding, activator screen. 650,000 tested, 0.13% active. Q969H0; in the data active means normalized activity above about 1.9%;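 further: purified mutant Fbw7 with reduced substrate affinity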
Target sequence (Q969H0 whole entry, looked up): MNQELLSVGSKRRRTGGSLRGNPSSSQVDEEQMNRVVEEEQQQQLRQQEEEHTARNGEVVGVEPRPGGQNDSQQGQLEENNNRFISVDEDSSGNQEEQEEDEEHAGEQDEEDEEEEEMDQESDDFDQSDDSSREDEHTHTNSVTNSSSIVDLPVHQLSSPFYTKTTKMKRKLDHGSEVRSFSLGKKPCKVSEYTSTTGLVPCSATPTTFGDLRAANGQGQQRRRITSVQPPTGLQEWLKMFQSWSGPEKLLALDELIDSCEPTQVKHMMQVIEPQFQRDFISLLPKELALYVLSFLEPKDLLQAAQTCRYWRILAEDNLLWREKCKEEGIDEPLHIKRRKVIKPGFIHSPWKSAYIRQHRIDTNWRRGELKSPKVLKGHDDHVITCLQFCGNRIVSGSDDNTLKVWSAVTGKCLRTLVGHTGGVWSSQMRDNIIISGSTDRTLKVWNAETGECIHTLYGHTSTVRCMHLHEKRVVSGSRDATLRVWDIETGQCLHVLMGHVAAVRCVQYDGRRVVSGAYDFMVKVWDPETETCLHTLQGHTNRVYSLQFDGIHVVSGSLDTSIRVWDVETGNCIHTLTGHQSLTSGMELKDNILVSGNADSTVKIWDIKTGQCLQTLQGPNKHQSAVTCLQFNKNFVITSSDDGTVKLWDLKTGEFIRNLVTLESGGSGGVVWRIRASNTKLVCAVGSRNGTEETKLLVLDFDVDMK
TEAD-YAP inh: TEAD-YAP interaction inhibition; AID 1259422; HEK-TIYL cells, TEAD-Gal4/YAP UAS-luciferase luminescence; inhibition, % at 9.12 µM; 640,000 tested, 1.4% active; in the data active means inhibition above about 32%;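 further: 0% = median of test compound wells and 100% = reference inhibitor wells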
GPR151 confirm: confirmation of human GPR151 activators; shares compounds with GPR151 ag; GPR151 PathHunter beta-arrestin cells, luminescence, 90 min; % of EA-reagent control over plate median; activation, % at 11.2 µM; 6,700 tested, under 10 active;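 active means mean percent activation across replicates above the confirmation screen cutoff of 4.91%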
GPR119 counter: GPR119 activation, counter-screen for GPR151 activators; 6,700 tested, 0.3% active; shares compounds with GPR151 ag; GPR119 PathHunter beta-arrestin cells, luminescence, 90 min; 0 = compound-well median, 100 = enzyme-acceptor control; AID 1508611; activation, % at 11.2 µM;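 active means mean percent activation in the counterscreen above 29.09%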;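 further: counterscreen on off-target GPR119 to flag nonselective hits from the GPR151 activator screen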
Numbers without * were called inactive.

How did COc1cc(/C=C2\C(=O)N(C)C(=O)N(c3ccccc3)C2=O)ccc1O do in these assays?
MITF primary: 16; GPR151 ag: 0; FBW7 act: 0; TEAD-YAP inh: 0

What do the screens show for `COc1cc(CN2CCN(C(=O)c3ccccc3)CC2)cc(OC)c1O`?
MITF primary: 24; GPR151 ag: 0; FBW7 act: 0; TEAD-YAP inh: 3

Results for CCCNc1nc(-c2ccc(N3CCOCC3)nc2)nc2c1ncn2-c1ccccc1 ?
MITF primary: 16; GPR151 ag: -2; FBW7 act: 0; TEAD-YAP inh: 7

Results for CC(C)Oc1ccc(NC(=O)/C=C/c2ccc(F)cc2)cc1 ?
MITF primary: 15; GPR151 ag: 6.7*; FBW7 act: 0; TEAD-YAP inh: -28; GPR151 confirm: 1; GPR119 counter: -2

What do the screens show for `COC(=O)c1ccc(OCC2c3cc(OC)c(OC)cc3CCN2C(=O)c2cccc(OC)c2OC)cc1` (centres undefined)?
MITF primary: 0; GPR151 ag: 5.3*; FBW7 act: 0; TEAD-YAP inh: -13; GPR151 confirm: 1; GPR119 counter: 1

What do the screens show for `CCc1cccc(CC)c1NC(=O)CN1C(=O)NC2(CCCCC2C)C1=O` (centres undefined)?
MITF primary: -5; GPR151 ag: 6.2*; FBW7 act: 0; TEAD-YAP inh: 0; GPR151 confirm: 1; GPR119 counter: 0

How did COc1ccc(NC(=O)C(C)NS(=O)(=O)c2ccc(C)cc2)cc1OC (centres undefined) do in these assays?
MITF primary: 21; GPR151 ag: 13*; FBW7 act: 0; TEAD-YAP inh: 1; GPR151 confirm: 0; GPR119 counter: 5

Results for COc1ccc(Cl)cc1C(=O)Nc1c2c(nn1-c1ccc(C)cc1C)CS(=O)(=O)C2 ?
MITF primary: 11; GPR151 ag: 5.3*; FBW7 act: 0; TEAD-YAP inh: -3; GPR151 confirm: 1; GPR119 counter: 2

Results for CCOC(=O)c1c(C)n(-c2cccc(C)c2)c2c1cc(O)c1ccccc12 ?
MITF primary: 9; GPR151 ag: 0; FBW7 act: 0; TEAD-YAP inh: -9

What do the screens show for `O=C(NCc1ccccc1Cl)c1nnc(-c2ccccc2)o1`?
MITF primary: 6; GPR151 ag: 5.0*; FBW7 act: 0; TEAD-YAP inh: -14; GPR151 confirm: 0; GPR119 counter: -5

What do the screens show for `NC(Cc1cc(I)c(Oc2ccc(O)c(I)c2)c(I)c1)C(=O)O` (centres undefined)?
MITF primary: 2; GPR151 ag: 6.4*; FBW7 act: 0; TEAD-YAP inh: 10; GPR151 confirm: 0; GPR119 counter: 1

What do the screens show for `Cc1cc(C)cc(NC(=O)COc2cccc(C)c2)c1`?
MITF primary: -17; GPR151 ag: 6.3*; FBW7 act: 0; TEAD-YAP inh: 5; GPR151 confirm: -1; GPR119 counter: 2

Results for COc1cc(C(=O)N2CCN(CC3CC=CCC3)CC2)cc(OC)c1OC (centres undefined) ?
MITF primary: 32; GPR151 ag: 1; FBW7 act: 0; TEAD-YAP inh: 6

Results for CC(C)Cc1ccc(C#N)c(SC2CC(=O)N(c3ccccc3)C2=O)n1 (centres undefined) ?
MITF primary: -7; GPR151 ag: 7.5*; FBW7 act: 0; TEAD-YAP inh: -33; GPR151 confirm: 0; GPR119 counter: -2

Results for C/C(=N\NC(=O)c1ccccc1O)c1ccc(F)cc1 ?
MITF primary: 13; GPR151 ag: 0; FBW7 act: 0; TEAD-YAP inh: -34

Results for Cc1cccc(NC(=O)c2ccc(F)c(S(=O)(=O)N3CCCc4ccccc43)c2)c1 ?
MITF primary: -2; GPR151 ag: 2; FBW7 act: 0; TEAD-YAP inh: 10

How did COc1ccc(-n2c(=S)[nH]c3cc(C(=O)Nc4cc(C)cc(C)c4)ccc3c2=O)c(OC)c1 do in these assays?
MITF primary: 18; GPR151 ag: 3; FBW7 act: 0; TEAD-YAP inh: 6

What do the screens show for `CC(Oc1ccc(Br)cc1)C(=O)Nc1cccc([N+](=O)[O-])c1` (centres undefined)?
MITF primary: 19; GPR151 ag: 6.1*; FBW7 act: 0; TEAD-YAP inh: -8; GPR151 confirm: 2; GPR119 counter: -3

How did CCC(C)NC(=O)CSc1nc2ccsc2c(=O)n1C1CCCCC1 (centres undefined) do in these assays?
MITF primary: 1; GPR151 ag: 0; FBW7 act: 0; TEAD-YAP inh: 3

What do the screens show for `CC(NC(=O)Cn1nnc(-c2ccccc2)n1)c1ccccc1` (centres undefined)?
MITF primary: 3; GPR151 ag: -1; FBW7 act: 0; TEAD-YAP inh: -7

How did Cc1cnc(Nc2ccc(-n3ccnc3)cc2)nc1NCCN(C(C)C)C(C)C do in these assays?
MITF primary: -3; GPR151 ag: 7.0*; FBW7 act: 0; TEAD-YAP inh: -1; GPR151 confirm: 0; GPR119 counter: -1

What do the screens show for `O=S(=O)(c1cc(Cl)ccc1Cl)N1CCN(C(c2ccccc2)c2ccccc2)CC1`?
MITF primary: 0; GPR151 ag: -1; FBW7 act: 0; TEAD-YAP inh: 1

How did CS(=O)(=O)c1ccc(N2CCN(S(=O)(=O)c3cccs3)CC2)c(F)c1 do in these assays?
MITF primary: 7; GPR151 ag: 2; FBW7 act: 0; TEAD-YAP inh: -7

What do the screens show for `O=C(CCCOc1ccccc1)NNC(=O)c1ccccc1`?
MITF primary: 1; GPR151 ag: 26*; FBW7 act: 0; TEAD-YAP inh: 0; GPR151 confirm: 1; GPR119 counter: 11

What do the screens show for `COc1ccccc1NC(=O)Nc1ccnn1C1CCN(C(=O)c2cc(C)oc2C)CC1`?
MITF primary: -4; GPR151 ag: 0; FBW7 act: 0; TEAD-YAP inh: -14

What do the screens show for `CCCC(=O)Nc1ccccc1NC(=O)Cc1ccc(OC)cc1`?
MITF primary: 16; GPR151 ag: 5.4*; FBW7 act: 0; TEAD-YAP inh: 0; GPR151 confirm: 0; GPR119 counter: -12

How did O=C1Cc2ccccc2N1c1ccccc1 do in these assays?
MITF primary: -6; GPR151 ag: 9.9*; FBW7 act: 1; TEAD-YAP inh: 0; GPR151 confirm: 1; GPR119 counter: 5

Results for COc1ccc(NC(=O)CCCC(=O)OCC(F)(F)C(F)F)cc1 ?
MITF primary: 13; GPR151 ag: 5.0*; FBW7 act: 0; TEAD-YAP inh: 9; GPR151 confirm: 0; GPR119 counter: 6

How did Cc1nnc(SCC(=O)N2c3cc(C)c(C)cc3-c3c(ssc3=S)C2(C)C)s1 do in these assays?
MITF primary: 17; GPR151 ag: 0; FBW7 act: 0; TEAD-YAP inh: 3

Screens from PubChem BioAssay.
